Each structure is given as a SMILES string. The panel holds about 83,000 compounds, 20% with a hit somewhere; the sample as a whole holds those more often.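 48-hour exposure, single concentration, 96-well plates; percent growth endpoint where 0 means no net growth. Active: below 10.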 Active and inactive are the calls of the source.

The subject of one experiment is T-47D breast. Nature of the experiment: NCI-60 one-dose screen, 48 h (100 = growth as untreated, 0 = no growth, -100 = all killed). The following applies: 10 µM.
For the compound `Cc1cc(N=C2NC(=O)S/C2=C\c2ccc(F)cc2)n[nH]1`, the growth is 18.1% (inactive).
Still for that read-out and setting: next, `O=C(CC(=O)Nc1ccc(Oc2ncnc3scc(Nc4n[nH]c(=S)s4)c23)cc1)Nc1ccc(Cl)cc1`: 55.1% (inactive); `Cc1ccc2c(c1)C(=O)/C(=C/c1c[nH]c3ccccc13)S2`: 33.5% (inactive).
Still for that read-out and setting: next, `COc1cc(C2CC(c3ccc(Oc4ccc(Cl)cc4)cc3)=NN2c2nc(-c3ccc(Cl)cc3)c(C#N)c(N3CCOCC3)n2)cc(OC)c1OC` (stereo unspecified): 91.8% (inactive).
The same measure, in the same setting: next, `Cc1ccc2sc3c(c2c1)Oc1nc[nH]c(=O)c1C3c1cccc(F)c1` (stereo unspecified): 83.9% (inactive).
Consider `COc1ccc(C2c3sc4ccc(C)cc4c3Oc3nc[nH]c(=O)c32)cc1` (stereo unspecified), for which the growth was 83.4% (inactive).
The same measure, in the same setting: next, `CC(C)(C)c1cc(/C=C2\S/C(=N/c3ncn[nH]3)NC2=O)cc(C(C)(C)C)c1O`: 10.3% (inactive); `O=C(Nc1ccc(OCc2ccc(F)cc2)cc1)Nc1ccc(Cl)c(C(F)(F)F)c1`: 6.12% (active).
Still for that read-out and setting: next, `O=C(CSc1nc2ccccc2c(=O)n1-c1ccc(Cl)cc1)Nc1ccc(-c2nc3ccc([N+](=O)[O-])cc3[nH]2)cc1`: 6.69% (active).

The test system of a further experiment is BT-549 breast. The experiment is described as above. The conditions noted are these: 10 µM.
Regarding `Cc1cc(N=C2NC(=O)S/C2=C\c2ccc(F)cc2)n[nH]1`, the growth is 3.56% (active).
The same measure, in the same setting: next, `Cc1ccc2c(c1)C(=O)/C(=C/c1ccc([N+](=O)[O-])cc1)S2`: 101% (inactive); `O=C(CSc1nc2ccccc2c(=O)n1-c1ccc(Cl)cc1)Nc1ccc(-c2nc3ccccc3[nH]2)cc1`: 35.6% (inactive).
Still for that read-out and setting: next, `COc1cc(C2CC(c3ccc(Oc4ccc(Cl)cc4)cc3)=NN2c2nc(-c3ccc(Cl)cc3)c(C#N)c(N3CCOCC3)n2)cc(OC)c1OC` (stereo unspecified): 116% (inactive); `O=C(Nc1ccc(OCC(=O)c2ccc(Cl)cc2)cc1)Nc1ccc(Cl)c(C(F)(F)F)c1`: 76% (inactive).
Still for that read-out and setting: next, `Cc1ccc2sc3c(c2c1)Oc1nc[nH]c(=O)c1C3c1cccc(F)c1` (stereo unspecified): 95.5% (inactive); `COc1ccc(C2c3sc4ccc(C)cc4c3Oc3nc[nH]c(=O)c32)cc1` (stereo unspecified): 77.9% (inactive); `CC(C)(C)c1cc(/C=C2\S/C(=N/c3ncn[nH]3)NC2=O)cc(C(C)(C)C)c1O`: -2.05% (active).
Turning to `Cn1cc(/C=C(/SS/C(=C/c2cn(C)c3cccc(C(=O)O)c23)C(=O)O)C(=O)O)c2c(C(=O)O)cccc21`, the growth was 114% (inactive).
In the case of `CCn1c(SCC(=O)Nc2ccc(-c3nc4ccccc4[nH]3)cc2)nc2ccccc2c1=O`, the growth was -83.6% (active).
On the same count and under the same terms, next, `O=C(Nc1ccc(OCc2ccc(F)cc2)cc1)Nc1ccc(Cl)c(C(F)(F)F)c1`: -15.9% (active); `O=C(CC(=O)Nc1ccc(Oc2ncnc3scc(Nc4n[nH]c(=S)s4)c23)cc1)Nc1ccc(Br)cc1`: 108% (inactive); `O=C1NC(=S)S/C1=C\c1cn(-c2ccccc2)nc1-c1ccc([N+](=O)[O-])cc1`: -16% (active).

The subject of a further experiment is MDA-MB-435 melanoma. Described as above. The conditions noted are these: 10 µM.
As to `COc1ccc(C2c3sc4ccc(C)cc4c3Oc3nc(N)nc(N)c32)cc1` (stereo unspecified), the growth is 9.83% (active).
Same read-out and setting: next, `Cc1cc(N=C2NC(=O)S/C2=C\c2ccc(F)cc2)n[nH]1`: -11.3% (active); `Cn1cc(-c2nnc(N)nc2-c2c[nH]c3ccccc23)c2cc(Br)cnc21`: 5.61% (active).
The same measure, in the same setting: next, `O=C(CC(=O)Nc1ccc(Oc2ncnc3scc(Nc4n[nH]c(=S)s4)c23)cc1)Nc1ccc(Cl)cc1`: 83.2% (inactive); `O=C1NC2C=CC=CC2/C1=C1/SC(=S)N(C2CC(=O)N(c3ccc(Br)cc3)C2=O)C1=O` (stereo unspecified): 95.7% (inactive); `CC1(C)CC(=O)C2=C(C1)N(Cc1ccc(C(=O)O)cc1)C1=C(C(=O)CC(C)(C)C1)C2c1ccc(Cl)cc1`: 102% (inactive).
The same measure, in the same setting: next, `Cc1ccc2c(c1)C(=O)/C(=C/c1ccc([N+](=O)[O-])cc1)S2`: 98.9% (inactive).
Regarding `O=C(Nc1ccc(OCc2ccc(Cl)cc2)cc1)Nc1ccc(Cl)c(C(F)(F)F)c1`, the growth was 14.2% (inactive).
Take `Cn1cc(-c2nc(N)nnc2-c2c[nH]c3ccccc23)c2cc(Br)cnc21`: the growth was -25.2% (active).
`O=C(CSc1nc2ccccc2c(=O)n1-c1ccc(Cl)cc1)Nc1ccc(-c2nc3ccccc3[nH]2)cc1`: the growth was -16% (active).
On to `Cc1ccc2c(c1)C(=O)/C(=C/c1c[nH]c3ccccc13)S2`, for which the growth was 43.8% (inactive).
Still for that read-out and setting: next, `COc1cccc(O)c1/C=C1\SCc2cc3c(OC)cccc3[o+]c21`: 132% (inactive); `COc1cc(C2CC(c3ccc(Oc4ccc(Cl)cc4)cc3)=NN2c2nc(-c3ccc(Cl)cc3)c(C#N)c(N3CCOCC3)n2)cc(OC)c1OC` (stereo unspecified): 94.2% (inactive).
The same measure, in the same setting: next, `O=C(Nc1ccc(OCC(=O)c2ccc(Cl)cc2)cc1)Nc1ccc(Cl)c(C(F)(F)F)c1`: 51.5% (inactive); `Cc1ccc2sc3c(c2c1)Oc1nc[nH]c(=O)c1C3c1cccc(F)c1` (stereo unspecified): 96.1% (inactive).
`Cc1cc(N=C2NC(=O)/C(=C/c3cc(C(C)(C)C)c(O)c(C(C)(C)C)c3)S2)n[nH]1`: the growth is 4.96% (active).
With `COc1ccc(C2c3sc4ccc(C)cc4c3Oc3nc[nH]c(=O)c32)cc1` (stereo unspecified), the growth is -0.755% (active).
The same measure, in the same setting: next, `COc1cccc(C(=O)CSc2nc(-c3ccc(OCc4ccccc4)c(OC)c3)c(C#N)c(=O)[nH]2)c1`: 95.7% (inactive).
Take `Cc1ccc(COc2ccc(NC(=O)Nc3ccc(Cl)c(C(F)(F)F)c3)cc2)cc1`: the growth is 86.1% (inactive).
Same read-out and setting: next, `CC(C)(C)c1cc(/C=C2\S/C(=N/c3ncn[nH]3)NC2=O)cc(C(C)(C)C)c1O`: 11.9% (inactive); `Cn1cc(/C=C(/SS/C(=C/c2cn(C)c3cccc(C(=O)O)c23)C(=O)O)C(=O)O)c2c(C(=O)O)cccc21`: 98% (inactive); `COc1ccc(C(=O)COc2ccc(NC(=O)Nc3ccccc3)cc2)cc1`: 89.4% (inactive).
The same measure, in the same setting: next, `CCn1c(SCC(=O)Nc2ccc(-c3nc4ccccc4[nH]3)cc2)nc2ccccc2c1=O`: -94.7% (active).
On the same count and under the same terms, next, `O=C(Nc1ccc(OCc2ccc(F)cc2)cc1)Nc1ccc(Cl)c(C(F)(F)F)c1`: -12.4% (active); `O=C(CC(=O)Nc1ccc(Oc2ncnc3scc(Nc4n[nH]c(=S)s4)c23)cc1)Nc1ccc(Br)cc1`: 103% (inactive).
On to `COc1ccc(C(=O)COc2ccc(NC(=O)Nc3ccc(Cl)c(C(F)(F)F)c3)cc2)cc1`, for which the growth was 27.3% (inactive).
On the same count and under the same terms, next, `O=C(Nc1ccc(Oc2ncnc3scc(Nc4n[nH]c(=S)s4)c23)cc1)C1(C(=O)Nc2cccc(C(F)(F)F)c2)CC1`: 105% (inactive); `O=C1NC(=S)S/C1=C\c1cn(-c2ccccc2)nc1-c1ccc([N+](=O)[O-])cc1`: 6.24% (active); `O=C(CSc1nc2ccccc2c(=O)n1-c1ccc(Cl)cc1)Nc1ccc(-c2nc3ccc([N+](=O)[O-])cc3[nH]2)cc1`: 39.6% (inactive).

(Values after PubChem BioAssay (NCI).)
